# Test results taken from PubChem BioAssay (NCATS).
# A number with no mark means an inactive call. Results filed as inconclusive are left out. Activity calls are given as the source filed them. Calls follow the shape of the dose curve; as a rule, active = well fitted curve in the direction sought with a large enough effect; inconclusive = small, poorly fitted or top-dose-only effect, or another doubt; inactive = no such curve, though single readings can be large; an effect the other way counts as inactive or inconclusive.
# System: not listed separately
# Test: Cellular Toxicity (caspase-3) Renal Proximal Tubule (AID 667);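 also: cells exposed to compound for 16 hours at 37 °C before detection; 0% = DMSO basal and 100% = 10 µM staurosporine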
# Settings: renal proximal tubule cells, primary cells freshly taken from rat, solvent-only wells 0%, staurosporine 100%; series mostly up to 91.7 µM; caspase-3 activation: at the top concentration
# In short: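 Caspase-Glo 3/7 read-out, rat primary kidney proximal tubule cells. Compound exposure 16 h, 37 °C; detection after 1 h at RT. Activity scaled to DMSO and 10 uM staurosporine.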
row,Compound,caspase-3 activation
1,C/C=C1\C(=O)C[C@H]2[C@@H]3CCC4=CC(=O)CC[C@]4(C)[C@H]3CC[C@]12C,15.5%
2,C=C(C)c1ccccc1,4.34%
3,O=C1OC(O)C(C(Cl)Cl)=C1Cl (configuration not stated),-12%
4,Cc1ccc(S(=O)(=O)Oc2ccc(N=Nc3ccc(-c4ccc(N=Nc5c(O)ccc6cc(S(=O)(=O)O)cc(S(=O)(=O)O)c56)c(C)c4)cc3C)cc2)cc1,-0.405%

# Biological target: Cytochrome P450 3A4 (Homo sapiens) (UniProt P08684)
# Test: qHTS Assay for Inhibitors and Substrates of Cytochrome P450 3A4 (AID 884); also: nearly all actives have a fitted effect of over 50% in size; also: potency is read from the fitted curve at half-maximal effect; as to activity change, negative = inhibition: % is scaled to controls: 0 for no effect and ±100 for the full control effect
# Settings: recombinant CYP3A4, Luciferin-PPXE luminescence; series mostly up to 57.1 µM; activity change, negative = inhibition: at the top concentration
# In short: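 Luminescent readout of luciferin produced by CYP3A4 (20 nM) dealkylation of Luciferin-PPXE, 25 uM (its KM). NADPH-driven reaction ran 60 min at RT after 10 min compound preincubation; data scaled to 57 uM ketoconazole as 100% inhibition.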
# Sequence of Cytochrome P450 3A4 (Homo sapiens) (P08684 whole entry, looked up): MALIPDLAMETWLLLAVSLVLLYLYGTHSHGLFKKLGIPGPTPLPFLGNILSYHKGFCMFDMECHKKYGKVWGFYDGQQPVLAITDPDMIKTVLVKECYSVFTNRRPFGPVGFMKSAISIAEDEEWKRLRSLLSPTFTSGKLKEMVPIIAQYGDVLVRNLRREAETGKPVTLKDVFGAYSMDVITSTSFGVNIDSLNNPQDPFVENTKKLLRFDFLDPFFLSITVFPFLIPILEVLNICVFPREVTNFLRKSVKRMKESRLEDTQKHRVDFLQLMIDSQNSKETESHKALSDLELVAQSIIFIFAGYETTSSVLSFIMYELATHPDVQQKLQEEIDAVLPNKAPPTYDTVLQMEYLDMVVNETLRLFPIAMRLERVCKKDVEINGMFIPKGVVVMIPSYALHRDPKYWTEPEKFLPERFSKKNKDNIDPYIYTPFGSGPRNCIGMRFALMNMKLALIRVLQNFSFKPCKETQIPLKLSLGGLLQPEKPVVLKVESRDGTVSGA
Compound,Potency,"activity change, negative = inhibition"
Cc1cc(Nc2ccc(O)cc2)ccc1N,15.8 µM (active),–
O=C(OCC(COC(=O)c1ccccc1)(COC(=O)c1ccccc1)COC(=O)c1ccccc1)c1ccccc1,–,-14%
ClC1=C(Cl)C(Cl)(Cl)C(Cl)=C1Cl,–,-3.21%
CC(=O)Nc1ccc(C(=O)CCl)cc1,–,-26.5%
c1ccc2c(c1)-c1cccc3c1c-2cc1ccccc13,–,-27%
CCC(C)Nc1ccc(NC(C)CC)cc1 (configuration not stated),15.8 µM (active),–
CNc1ccc(O)cc1,12.6 µM (active),–
C=CC(=O)OCCOCCOC(=O)C=C,–,-19.8%
O=C1OC2(c3cc(Br)c(O)c(Br)c3Oc3c2cc(Br)c(O)c3Br)c2c(Cl)c(Cl)c(Cl)c(Cl)c21,20 µM (active),–
Oc1ccc2cc(SSc3ccc4cc(O)ccc4c3)ccc2c1,15.8 µM (active),–
c1ccc2c(c1)ccc1cc3c(ccc4ccccc43)cc12,–,-2.29%
C/C=C1\C(=O)C[C@H]2[C@@H]3CCC4=CC(=O)CC[C@]4(C)[C@H]3CC[C@]12C,–,-18.1%
O=C1OC(O)C(C(Cl)Cl)=C1Cl (configuration not stated),–,-8.42%
